# Experimental data from PubChem BioAssay (EPA / NIEHS).
# The source holds several records for some structures; these can differ, active in one and inactive in another. The source made the active and inactive calls. How the source made its calls: active means hit-call score of the fitted dose curve at least 0.9, where 1 is the maximum; inactive means score below 0.9.
# Biological target: Hypoxia-inducible factor 1-alpha (Homo sapiens) (UniProt Q16665)
# Assay: ATG_HIF1a_CIS: Attagene CIS-FACTORIAL HepG2 Assay for human Hypoxia Inducible Factor 1 (HIF1A) (AID 2282951)
# Conditions: HepG2 Attagene cis-factorial HIF1a reporter transcription; actives raise or lower the signal
# In short: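 Cis-element reporter constructs were transiently transfected into HepG2 cells, which were treated for 24 h; reporter RNA was reverse-transcribed, amplified, labelled and resolved by capillary electrophoresis.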
# Chain of Hypoxia-inducible factor 1-alpha (Homo sapiens) (Q16665 whole entry, looked up): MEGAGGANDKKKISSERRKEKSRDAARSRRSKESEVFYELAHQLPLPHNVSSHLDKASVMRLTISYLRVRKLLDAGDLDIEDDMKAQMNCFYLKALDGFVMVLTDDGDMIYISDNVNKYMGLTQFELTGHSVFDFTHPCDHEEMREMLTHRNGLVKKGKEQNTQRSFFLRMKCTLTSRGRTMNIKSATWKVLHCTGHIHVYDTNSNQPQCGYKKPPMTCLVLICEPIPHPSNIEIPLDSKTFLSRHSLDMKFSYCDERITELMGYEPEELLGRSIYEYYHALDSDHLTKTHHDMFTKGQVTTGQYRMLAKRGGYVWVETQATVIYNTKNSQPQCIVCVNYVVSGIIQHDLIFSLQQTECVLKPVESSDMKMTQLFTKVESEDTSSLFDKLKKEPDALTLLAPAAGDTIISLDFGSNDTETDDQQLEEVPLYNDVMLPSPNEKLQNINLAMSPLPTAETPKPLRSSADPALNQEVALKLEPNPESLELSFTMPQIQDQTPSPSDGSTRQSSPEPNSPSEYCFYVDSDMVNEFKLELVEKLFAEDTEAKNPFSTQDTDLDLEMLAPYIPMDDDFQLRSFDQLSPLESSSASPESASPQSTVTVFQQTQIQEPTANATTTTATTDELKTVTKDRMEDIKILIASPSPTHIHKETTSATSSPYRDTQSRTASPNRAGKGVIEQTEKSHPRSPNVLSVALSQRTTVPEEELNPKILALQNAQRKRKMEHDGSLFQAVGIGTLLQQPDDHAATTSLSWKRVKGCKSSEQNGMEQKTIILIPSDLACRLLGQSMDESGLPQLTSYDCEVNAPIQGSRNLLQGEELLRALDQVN
Compound,outcome,AC50
C=C(C)C(=O)OCCC(F)(F)C(F)(F)C(F)(F)C(F)(F)C(F)(C(F)(F)F)C(F)(F)F,inactive,
CCCCCCCCCCCCCCCC[N+](C)(C)Cc1ccccc1,inactive,
CC(C)(C)C(=O)CC(=O)C(F)(F)C(F)(F)C(F)(F)F,inactive,
C(=C(c1ccccc1)c1ccccc1)c1ccccc1,inactive,
CCCCNc1ccccc1,inactive,
O=C(O)C(F)(F)C(F)(F)C(F)(F)F,inactive,
FC(F)(F)C(F)(F)C(F)(F)N(C(F)(F)C(F)(F)C(F)(F)F)C(F)(F)C(F)(F)C(F)(F)F,inactive,
O=S(=O)(OCC(F)F)C(F)(F)F,inactive,
COC(OC(C)=O)c1ccccc1 (stereo not given),inactive,
FC(F)(Br)C(F)(F)C(F)(F)C(F)(F)C(F)(F)C(F)(F)Br,inactive,
O=C(O)C(F)(OC(F)(F)C(F)(OC(F)(F)C(F)(F)C(F)(F)F)C(F)(F)F)C(F)(F)F (stereo not given),inactive,
O=C(O)C(F)(F)C(F)(F)C(F)(F)C(F)(F)C(F)(F)C(F)(F)C(F)(F)C(F)(F)C(F)(F)C(F)(F)C(F)(F)C(F)(F)C(F)(F)F,inactive,
O=C(O)C(F)(F)C(F)(F)C(F)(F)C(F)(F)C(F)(F)C(F)(F)C(F)(F)C(F)(F)C(F)(F)C(F)F,inactive,
O=C(O)C(F)(F)C(F)(F)C(F)F,inactive,
CCCCCCOC(=O)c1ccccc1O,inactive,
NC(=O)C(F)(F)C(F)(F)C(F)(F)C(F)(F)F,inactive,
FC(F)(F)C(F)(F)C(F)(F)C(F)(F)C(F)(F)C(F)(F)CC1CO1 (stereo not given),inactive,

Compound,outcome,AC50
FC1CC(F)(F)C(F)(F)C1(F)F (stereo not given),inactive,
CCCCOc1ccc(N)cc1,inactive,
O=C(O)C(F)(F)C(F)(F)C(F)(F)C(F)(F)C(F)(F)C(F)(F)C(F)(F)C(F)(F)Cl,,50 µM (active)
CC(Cc1ccc(O)c(O)c1)C(C)Cc1ccc(O)c(O)c1 (stereo not given),,8.95 µM (active)
FC(F)(F)C(F)(F)C(F)(F)C(F)(F)C(F)(F)C(F)(F)C(F)(F)I,inactive,
CCCCOCCOCCOC(=O)CCCCC(=O)OCCOCCOCCCC,inactive,
OCCCC(F)(F)C(F)(F)C(F)(F)C(F)(F)C(F)(F)C(F)(F)C(F)(F)F,inactive,197 µM (active)
CNC(=S)NC,inactive,
[Co],inactive,
C=CC(F)(F)C(F)(F)C(F)(F)C(F)(F)C(F)(F)C(F)(F)C(F)(F)C(F)(F)C=C,inactive,
CCC(=O)OCCc1ccccc1,inactive,
CC/C=C\CCOC(=O)c1ccccc1,inactive,
O=C(C=Cc1ccccc1)OCC=Cc1ccccc1,inactive,
CCCCCCCOC(=O)c1ccccc1C(=O)OCCCCCCC,inactive,
OCCCC(F)(F)C(F)(F)C(F)(F)F,inactive,
CCCCCCC(C)OC(=O)CCCCC(=O)OC(C)CCCCCC (stereo not given),inactive,
OCC(F)(F)C(F)(F)C(F)(F)F,inactive,
